Screens deposited in PubChem by National Center for Advancing Translational Sciences (NCATS).
TDP1 cell noCPT: qHTS for Inhibitors of human tyrosyl-DNA phosphodiesterase 1 (TDP1): qHTS in cells in absence of CPT. 420,000 compounds, 15% hits. DT40 Tdp1-/- hTDP1 cells, no CPT, ATP luminescence, 48 h. Potency, µM (series often up to 46.2 µM), for inactives: top-dose activity change, negative = growth inhibition, actives largely listed as inhibitors; further: nearly all actives have a fitted effect of over 55% in size
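Luminescent ATP content (CellTiter-Glo) served as the growth readout. Knockout chicken DT40 cells expressing human TDP1 were exposed to compounds without camptothecin for a minimum 48 hr at 37 °C.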
RORgamma inh: qHTS for inhibitors of ROR gamma transcriptional activity. Drosophila S2 Gal4-RORgamma UAS-luciferase reporter, 20 h. 310,000 compounds, 5.4% hits. Potency, µM (top dose mostly 53.6 µM), for inactives: at the highest dose activity change, negative = inhibition, usual class: inhibitors. Nuclear receptor ROR-gamma (Mus musculus), P51450; further: nearly all actives have a fitted effect of over 60% in size
Target sequence (P51450 whole entry, looked up, the tested form may be a part): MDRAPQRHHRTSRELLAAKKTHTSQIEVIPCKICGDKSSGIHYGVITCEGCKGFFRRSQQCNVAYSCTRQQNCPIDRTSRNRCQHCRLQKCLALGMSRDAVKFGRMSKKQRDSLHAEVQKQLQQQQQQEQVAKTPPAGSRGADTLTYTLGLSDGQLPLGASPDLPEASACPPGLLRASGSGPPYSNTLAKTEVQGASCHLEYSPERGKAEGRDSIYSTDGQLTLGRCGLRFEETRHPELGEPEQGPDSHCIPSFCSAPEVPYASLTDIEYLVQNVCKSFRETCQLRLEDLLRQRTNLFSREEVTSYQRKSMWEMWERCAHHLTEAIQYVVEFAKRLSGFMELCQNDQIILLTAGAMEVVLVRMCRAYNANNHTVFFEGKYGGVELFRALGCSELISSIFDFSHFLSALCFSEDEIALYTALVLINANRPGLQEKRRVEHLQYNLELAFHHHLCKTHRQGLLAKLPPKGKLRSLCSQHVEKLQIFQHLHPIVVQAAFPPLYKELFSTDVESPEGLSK
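A Gal4/UAS one-hybrid system in insect cells: metallothionein-promoter Gal4–ROR gamma fusion plus Photinus luciferase reporter. Copper sulfate 700 uM final, 20 hr ambient incubation, luminescent detection after 10 min with reagent.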
ALOX12 inh: Primary qHTS assay for inhibitors of human arachidonate 12S-lipoxygenase (ALOX12): Round 2; purified 12hLO, xylenol orange hydroperoxide absorbance; Potency, µM (titrated, usually from 108 µM), for inactives: at the top dose activity change, negative = inhibition, actives largely listed as inhibitors; Polyunsaturated fatty acid lipoxygenase ALOX12 (Homo sapiens), P18054; 580,000 compounds, 1.1% hits
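Hydroperoxide product was detected by ferrous iron/xylenol orange as the 573 to 405 nm absorbance ratio. Arachidonic acid at 40 uM (final) was turned over for 30 min at room temperature by 150 nM human 12hLO, pH 7.0 Hepes buffer, after 15 min compound preincubation.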
TDP1 cell CPT: qHTS for Inhibitors of human tyrosyl-DNA phosphodiesterase 1 (TDP1): qHTS in cells in presence of CPT | chicken DT40 Tdp1-/-;hTDP1 cells + 20 nM CPT, ATP luminescence, 48 h | Potency, µM (highest dose often 46.2 µM), without a hit: top-dose activity change, negative = growth inhibition, most hits filed as inhibitors | 420,000 compounds, 12% hits | AID 686979, 2013; further: nearly all actives have a fitted effect of over 55% in size
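Chicken DT40 Tdp1-/- cells stably complemented with human TDP1 were seeded at 400 cells/well in medium containing 20 nM camptothecin, exposed to pin-transferred compounds, and grown at 37 °C for at least 48 hr. Viability was read as ATP luminescence.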
VP16 counter: VP16 counterscreen qHTS for inhibitors of ROR gamma transcriptional activity | AID 2546, 2010 | 310,000 compounds, 3.5% hits | Potency, µM (highest dose often 53.6 µM), inactives show at the highest dose activity, negative = inhibition, most hits filed as inhibitors | Drosophila S2 Gal4-VP16 UAS-luciferase, luminescence, 20 h;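 further: Gal4-VP16 expression switched on by copper sulfate through the metallothionein promoter; nearly all actives have a fitted effect of over 50% in size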
ELG1 repair inh: qHTS screen for small molecules that inhibit ELG1-dependent DNA repair in human embryonic kidney (HEK293T) cells expressing luciferase-tagged ELG1 | 330,000 compounds, 2.3% hits | Potency, µM (highest dose often 46.1 µM), inactives show at the highest dose activity change, negative = inhibition, actives largely listed as inhibitors | HEK293T ELG1-luciferase reporter, luminescence, 16 h; DNA damage induced by 5-fluorouridine | AID 504467, 2011; further: nearly all actives have a fitted effect of over 55% in size
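Overnight (16 hr) co-exposure of 2,000 cells/well to 5-fluorouridine and compound at 37 °C preceded detection. Luciferase was quantified via ONE-Glo luminescence; loss of signal denotes inhibition.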
* hit, by the source's call; ? = inconclusive; nt = no result shown; [ ] = remark or other dose. A selection: hits, their analogues and other compounds. The true share with any hit is near 15%. The call rests on the fitted dose curve; in most records, active means well fitted curve in the direction sought with a large enough effect; inconclusive means small, poorly fitted or top-dose-only effect, or another doubt; inactive means no such curve, though single readings can be large; an effect the other way counts as inactive or inconclusive. On the % scale 0 is the no-effect control and ±100 the full control effect; potency means the concentration at half of the fitted maximal effect.

SMILES	TDP1 cell noCPT	RORgamma inh	ALOX12 inh	TDP1 cell CPT	VP16 counter	ELG1 repair inh
O=C1CCCC2=C1C(c1ccccc1F)c1c([nH]n(-c3ccccc3)c1=O)N2 (centres undefined)	nt	nt	-10%	nt	nt	nt
COc1ccc(-c2n[nH]c(C)c2-c2cnn(-c3ccccc3)c2)c(O)c1	6%	-116%	-50%	5%	?	-16%
CC1SC2(NC1=O)C1CC3CC2CC(O)(C3)C1 (centres undefined)	nt	nt	2%	nt	nt	nt
c1ccc(-c2nc(N3CCOCC3)cc(N3CCOCC3)n2)cc1	-17%	19%	0%	-27%	-19%	15µM*
Cc1ccc(-n2nnnc2Sc2nnnn2-c2ccccc2)cc1	nt	nt	8%	nt	nt	nt
CC/C=C/C(=O)OCc1ccc(C(N)=O)cc1	nt	nt	7%	nt	nt	nt
COc1ccc(/C=N\NS(=O)(=O)c2ccc(C)cc2)cc1COc1ccccc1[N+](=O)[O-]	?	37%	9%	?	-3%	16µM*
CC(C)CN1C(=O)CO[C@H](c2ccc(NS(=O)(=O)c3cccc(F)c3)cc2)[C@H]1CO	nt	nt	-23%	nt	nt	nt
Cc1ccc(NC(=O)c2c(C)oc3ccc(O)c(CN4CCCCC4)c23)cc1	?	nt	-71%	?	nt	nt
Nc1[nH]c(C(=O)c2ccccc2)c(-c2ccccc2Br)c1C(=O)NCCc1c[nH]c2ccccc12	21µM*	nt	-7%	16µM*	nt	nt
O=C(/C(N=Nc1cccc([N+](=O)[O-])c1)=C(/O)c1ccc(Br)cc1)C(F)(F)F	nt	7.9µM*	nt	nt	4.5µM*	?
COc1ccc([C@H]2CC(=O)C=C(c3cccc(Cl)c3)C2)cc1OC	?	nt	-14%	15µM*	nt	?
O=Cc1cnccc1-c1ccccc1	nt	nt	-4%	nt	nt	nt
O=S(Cc1ccc(Br)cc1)Cc1nnc(SCc2c(F)cccc2Cl)n1-c1ccccc1 (centres undefined)	9.2µM*	?	?	15µM*	-7%	23µM*
COc1cccc(NC(=O)C2CCN(S(=O)(=O)c3ccc4c(c3)NC(=O)C(C)S4)CC2)c1 (centres undefined)	21µM*	?	-6%	21µM*	?	-23%
CCOC(=O)c1sc(NC(=O)CSc2nccc(C)n2)c(C#N)c1C	-11%	-21%	5%	-7%	-4%	6%
Cc1ccc(S(=O)(=O)N2CCN(CC(=O)N3CCCC3)CC2)c(C)c1	-6%	nt	310%	2%	nt	?
CC(C)(C)NC(=O)COc1ncnc2ccccc12	nt	nt	-5%	nt	nt	nt
COc1ccccc1-c1cc(NC(=O)CCOC(C)C)n[nH]1	nt	nt	22%	nt	nt	nt
O=C(c1ccccc1)c1cc2ccc(O)cc2oc1=O	-23%	-2%	?	?	-6%	?
OC(CNCc1ccc(Cl)cc1)COc1ccccc1 (centres undefined)	?	-16%	?	?	-2%	6%
Cc1cccc(OCC(=O)Nc2ccc3c(c2)nc(CCN2CCC(C)CC2)n3C)c1	?	8%	1%	?	-11%	3%
CC(CNC(=O)Cn1c(-c2cccs2)cc2ccccc21)c1ccccc1 (centres undefined)	?	nt	-21%	21µM*	nt	nt
CS(=O)(=O)Nc1ccccc1CNC(=O)C1CCC1	nt	nt	5%	nt	nt	nt
Cc1ccccc1OCC(=O)N(Cc1nnc(-c2ccc(Cl)cc2)o1)C(C)C	15µM*	nt	3%	?	nt	-20%
SMILES	TDP1 cell noCPT	RORgamma inh	ALOX12 inh	TDP1 cell CPT	VP16 counter	ELG1 repair inh
CCC(C)SSc1ncc[nH]1 (centres undefined)	nt	nt	19µM*	nt	nt	nt
c1ccc(Cn2nnnc2C(c2cccnc2)N2CCN(c3ccccc3)CC2)cc1 (centres undefined)	23µM*	13%	2%	21µM*	?	?
Cc1cc(C)c(N2CCN(S(=O)(=O)N3CCCCCC3)CC2)c(C)c1	18µM*	-14%	95%	?	-17%	?
COc1cc(C(=O)NCCc2c[nH]c3ccccc23)ccc1OCc1c(C)noc1C	18µM*	41%	0%	?	0%	?
COc1cccc(Nc2c3c(nc4c(-c5ccccc5)c(C)nn24)CCC3)c1	13µM*	?	-7%	6%	3.2µM*	?
CCc1ccccc1Nc1nn2c(=O)c3ccc(C(=O)NCc4ccccn4)cc3nc2s1	12µM*	?	-19%	?	-1%	?
N=c1oc2ccc(Cl)cc2cc1C(=O)NC1CCCCCC1	21µM*	?	?	26µM*	10%	4%
COc1ccc2c(c1)C(CC(C)=O)N(c1ccc(-c3cnc(OC)nc3)cc1)C(c1ccsc1)=C2 (centres undefined)	?	nt	-76%	-15%	nt	nt
Cc1cc(-c2ccc(C)c(S(=O)(=O)NCC3CCN(Cc4ccc(F)cc4)CC3)c2)on1	?	-18%	28%	18µM*	-3%	-20%
CNCC(O)Cn1c2c(c3ccccc31)CCCC2 (centres undefined)	-15%	9%	-10%	?	0%	12%
CCc1ccc2[nH]c(=O)c(CN(Cc3ccc4c(c3)OCO4)Cc3nnnn3C3CCCC3)cc2c1	?	-29%	-21%	18µM*	-14%	?
CC(C)c1ccc(S(=O)(=O)N2CCC(CC(=O)NCc3ccccc3)C2)cc1 (centres undefined)	nt	nt	8%	nt	nt	nt
CC(=O)Nc1ccc(C(=O)OCC(=O)N2CCC(Cc3ccccc3)CC2)cc1	-28%	nt	?	-23%	nt	6.5µM*
COc1ccc(CCN2C(=O)c3ccccc3C2c2nnnn2-c2c(C)cccc2C)cc1OC (centres undefined)	12µM*	nt	27%	23µM*	nt	nt
COCCN(CCOC)Cc1cc(=O)oc2cc(OC)ccc12	?	nt	?	16%	nt	nt
N#CCCCCS(=O)(=O)c1ccc2c(c1)OCCO2	nt	nt	-50%	nt	nt	nt
